Among the data in PubChem BioAssay are z-score values, retold here.

Values without a mark were called inactive.

The assay can be described thus: JC-1 mitochondrial signal, unstimulated adipocytes – cell-based, JC-1 fluorescence, 3T3-L1 adipocytes, 24 h, 100 nL compound, profiling panel (AID 1168). Also: test concentration not given here. To be noted: JC-1 mitochondrial fluorescence, higher = more signal, called active from +8 up or from −8 down.
As to `CC1CC/C=C\[C@H]2OC34C=CCN(C(C)C)C(=O)[C@H]3N(CCO)C(=O)[C@@H]4C2C(=O)O1` (stereo partly specified), the z-score is 0.691. The result for `C=C(/C(=C/C[C@H](OC(=O)c1ccncc1)c1ccc(CO)o1)c1cnc2ccccc2c1)C(C)C` reads 0.0957; that for `Cc1ccc(F)cc1S(=O)(=O)N[C@@H]1CCN(Cc2ccc(Br)cc2)C1`, 0.0995.

For the molecule `CN1C2C=C(CCCO)C(C3C(=O)N(C(N)=O)C(=O)C32)C1C1CC1` (stereo unspecified), the z-score was 0.0295. Take `Cc1ccc(S[C@]2(C(=O)O)CC(=O)N(C3CCCCC3)[C@@H]2c2ccc(CO)cc2I)cc1`: the z-score was -0.343. In the case of `COCCOC(=O)N1C(=O)[C@@]2(c3cc(C#CC4(O)CCCCCC4)ccc31)[C@H](C(=O)N1CCc3cc(OC)c(OC)cc3C1)[C@H]1C(=O)O[C@H](c3ccccc3)[C@H](c3ccccc3)N1[C@@H]2c1ccc(OCCO)cc1`, the z-score is 0.354. To `COC(=O)[C@@]1(Cc2ccc(OC)cc2)[C@H]2c3cc(C(=O)N4CCCC4)n(CCc4c[nH]c5ccc(O)cc45)c3C[C@H]2CN1C(=O)c1ccccc1` belongs -0.793; to `CN(C)C(=O)[C@]1(CCC(=O)OC(C)(C)C)N=C(c2ccc(OCCCO)cc2)O[C@@H]1c1ccccc1CN=[N+]=[N-]`, -0.682; to `CCOC(=O)C1=CC[C@@H](c2ccccc2)N(S(=O)(=O)c2ccc(C)cc2)[C@H]1c1ccccc1`, -1.29. To `NC(=O)[C@H]1[C@@H]2C(=O)O[C@@H](c3ccccc3)[C@@H](c3ccccc3)N2[C@@H](c2ccc(OCCO)cc2)[C@]12C(=O)Nc1ccc(C#CCCO)cc12` belongs -0.383; to `CCCCCCCCCC(O)C1C=CC2C(=O)N(c3ccccc3)C(=O)C2N1Nc1cc(OC)c(OC)c(OC)c1` (stereo unspecified), 0.783.

Regarding `COc1cc(OC)c(C(O)C2C=CC3C(=O)N(Cc4ccccc4)C(=O)C3N2n2cnnc2)cc1Br` (stereo unspecified), the z-score is 0.771. The result for `O=C1O[C@@H](c2ccccc2)[C@@H](c2ccccc2)N2[C@@H](c3ccc(OCCO)cc3)[C@]3(C(=O)Nc4ccc(C#CC5=CCCCC5)cc43)[C@@H](C(=O)NC[C@H](O)c3ccccc3)[C@H]12` reads -0.106; that for `CC(C)[Si](C#CCCCC#N)(O[C@H](c1ccccc1)c1cn(Cc2ccccc2)nn1)C(C)C`, 0.0406. On to `CC1=C2[C@@H](CCc3ccccc3)OB(O)C[C@@H]2[C@@H]2C(=O)N(C)C(=O)[C@@H]2C1`, for which the z-score is -0.467. To `COc1ccc([Si](C)(C)[C@H]2[C@H](CC(=O)N(CCO)Cc3ccccc3)O[C@@]3(C(=O)N(C)c4c(Br)cc(C)cc43)[C@@H]2C)cc1` belongs 0.0268; to `C=CC[C@@]1(C(=O)NCCCOC)N=C(c2ccc(OCCCO)cc2)O[C@@H]1c1ccccc1N=[N+]=[N-]`, 0.863. To `COC(=O)C(CC#Cc1ccc2c(c1)[C@]1(C(=O)N2)[C@H](c2ccc(O)cc2)N2[C@H](c3ccccc3)[C@H](c3ccccc3)OC(=O)[C@H]2[C@@H]1C(=O)NC[C@H](O)c1ccccc1)C(=O)OC` belongs -0.837; to `COc1ccc([Si](C)(C)[C@H]2[C@H](CC(=O)N3Cc4ccccc4C[C@H]3CO)O[C@@]3(C(=O)N(Cc4ccc(N5CCOC5=O)cc4)c4ccccc43)[C@@H]2C)cc1`, 0.19; to `COC(=O)c1c(CC[C@@H](CO)NC(=O)N[C@@H](C)Cn2cc(-c3ccccn3)nn2)oc(C(C)=O)c1C(=O)OC`, -0.857. Turning to `COCC(=C=CC[C@H](O)c1ccc(OCCO)cc1)CCO`, the z-score was -0.597.

As for `N[C@@H](Cc1ccccc1)C(=O)NCc1cn(Cc2ccccc2)nn1`, the z-score was -0.0638. With `CCOC(=O)C[C@H]1[C@H](OC(=O)Cc2ccc3c(c2)OCO3)[C@@H](NC(=O)c2ccc3ccccc3n2)c2cc(OCCCO)ccc2N1C(=O)c1ccccc1`, the z-score is 0.0925. On to `CC(CO)N1C(=O)[C@]2(C)C3C(=O)OCCC/C=C\[C@H]3OC23C=CCN(c2ccc(Cl)cc2)C(=O)[C@@H]13` (stereo partly specified), for which the z-score was 0.204. As to `CC(=O)NCCCC[C@@H]1NC(=O)[C@@H]2C[C@H](C(=O)NCCCCCN)[C@H](c3ccc(O)cc3)N2C1=O`, the z-score was -0.00185. For `COC(=O)[C@@]1(Cc2ccccc2)[C@H]2c3cc(C(=O)N(C)C)n(Cc4ccc(C)o4)c3C[C@H]2CN1C(=O)c1ccccc1`, the z-score is -2.61.
